Measurements as given in PubChem BioAssay (NCI).
Compounds without any hit were thinned out: in the full panel of roughly 83,000, 20% have a hit.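 Method: cells in 96-well plates; compound added at one concentration; 48 h incubation; percent growth measured; values under 10 scored active.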 A number with no mark means an inactive call. Activity calls are given as the source filed them.

System: HL-60(TB) leukemia
Assay: NCI-60 one-dose screen, 48 h (100 = growth as untreated, 0 = no growth, -100 = all killed)
Details: 10 µM unless noted

Compound: COc1cc(F)c(-c2nc3c(C)cccc3n2Cc2c(F)cccc2F)c(F)c1
- growth: 78.8%

Compound: NCCCN1CCCC1=O
- growth: 90.1%

Compound: CCCCN(CCCC)C(=N)c1ccnc2ccccc12
- growth: 64.8%

Compound: CCN(C)S(=O)(=O)Nc1cccc(Nc2ncnc3cc(NC(=O)CCl)ccc23)c1Cl
- growth: 4.38% (active)

Compound: COc1ccc2cn3c4ccc(O)cc4[nH]c(=O)c3c2c1
- growth: -7.42% (active)

Compound: CC(C)Cn1cnc2c(NCn3nc(-c4cc(Cl)cc(Cl)c4Cl)n(/N=C/c4ccc(Cl)cc4)c3=S)nc3ccccc3c21
- growth: 93.3%

Compound: O=C1CCN2C(=O)Nc3ccccc3C2C1 (stereo unspecified)
- growth: 94.5%

Compound: O=C(NCCN1CCOCC1)Nc1ccc(-c2cc3c(Nc4ccc(Oc5cccc(C(F)(F)F)c5)c(Cl)c4)ncnc3s2)cc1
- growth: -25.6% (active)

Compound: CC1=C([Se]CC(OC(=O)[C@@H](CSSC(C)(C)C)NC(=O)OC(C)(C)C)C(=O)NC(C)(C)C)C(=O)c2ccccc2C1=O (stereo partly specified)
- growth: -2.66% (active)

Compound: O=C(CCCCCCCC(=O)N1CCCCC1)N1CCCCC1
- growth: 94.5%

Compound: N#Cc1cccc(C2C3=C(COC3=O)N(CCO)c3cc4c(cc32)CCC4)c1 (stereo unspecified)
- growth: -27.2% (active)

Compound: CCOC(=O)C1=CSC2=NC3=C(CCC/C3=C\c3ccc(Cl)cc3)C(c3ccc(Cl)cc3)N12 (stereo unspecified)
- growth: 79.7%

Compound: O=S(=O)(NCCCNc1cc(-c2cn(-c3ccccc3)nc2-c2cccc(O)c2)ccn1)c1ccc(Br)cc1
- growth: -13.1% (active)

Compound: CC(C)=C(NC(=O)c1ccccc1)C(=O)O
- growth: 110%

Compound: COc1cc2c(c(OC)c1OC)-c1cc(I)c(O)cc1[C@@H](NC(C)=O)CC2
- growth: 12.7%

Compound: C#CC#CC#CC#CC#CC#CC#CC#CC[C@@H]1OC[C@H](COC(=O)O[C@@H](C(=O)O[C@H]2C[C@@]3(O)[C@@H](OC(=O)c4ccccc4)[C@@H]4[C@]5(OC(C)=O)CO[C@@H]5C[C@H](O)[C@@]4(C)C(=O)[C@H](OC(C)=O)C(=C2C)C3(C)C)[C@@H](NC(=O)c2ccccc2)c2ccccc2)O1
- growth: 6.04% (active)

Compound: Oc1ccc(-c2nn(-c3ccccc3)cc2-c2nc3ccccc3s2)cc1
- growth: 104%

Compound: COc1ccc(/C(C)=C(\c2ccc(Cl)cc2)c2ccc(OCCN3CCCC3)cc2)cc1
- growth: 37.9%

Compound: Nc1ccccc1-c1ccn[nH]1
- growth: 95.6%

Compound: COc1ccc(C2C(C#N)=C(N)Oc3c2sc2c(C)cccc32)cc1 (stereo unspecified)
- growth: -13.9% (active)

Compound: O=C(O)c1ccccc1NCc1ccco1
- growth: 102%
